Holding throughout (assay): NCI-60 one-dose screen, 48 h (100 = growth as untreated, 0 = no growth, -100 = all killed)
The subject of assay [1] is HCT-15 colon. The note with it: 10 µM unless noted.
Assay [2] relates to HT29 colon. The note with it: 10 µM unless noted.
The subject of assay [3] is SNB-75 CNS. Conditions: 10 µM unless noted.
The subject of assay [4] is SNB-19 CNS. Conditions: 10 µM unless noted.
The subject of assay [5] is U251 CNS. The note with it: 10 µM unless noted.
Assay [6] relates to PC-3 prostate. Conditions: 10 µM unless noted.
Assay [7] concerns UACC-62 melanoma. The note with it: 10 µM unless noted.
Assay [8] has as its system LOX IMVI melanoma. Conditions: 10 µM unless noted.
Assay [9] concerns SK-MEL-28 melanoma. The note with it: 10 µM unless noted.
Assay [10] concerns SK-MEL-2 melanoma. Conditions: 10 µM unless noted.
Assay [11] has as its system EKVX NSCLC. Conditions: 10 µM.
For assay [12], the system named is SN12C renal. The note with it: 10 µM unless noted.
Assay [13] relates to UO-31 renal. Conditions: 10 µM unless noted.
Assay [14] concerns TK-10 renal. The note with it: 10 µM unless noted.
Assay [15] concerns ACHN renal. Conditions: 10 µM unless noted.
Assay [16] has as its system CAKI-1 renal. The note with it: 10 µM unless noted.
In assay [17] the test system is A498 renal. Conditions: 10 µM unless noted.
The subject of assay [18] is CCRF-CEM leukemia. Conditions: 10 µM.
Assay [19] concerns MOLT-4 leukemia. The note with it: 10 µM unless noted.
Assay [20] has as its system SK-MEL-5 melanoma. The note with it: 10 µM unless noted.

About 83,000 compounds went through this panel and 20% of them were active in at least one assay; those are over-represented in the sample as a whole.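 Compound tested at a single concentration for 48 hours in 96-well plates; a percent growth value below 10 was scored as active.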 Values without a mark were called inactive. Calls of active or inactive are those of the source.

These results are taken from PubChem BioAssay (NCI).

Take `CC(C)(C)C(=O)CCCCCCCC/C=C/CCCC(O)c1ccco1` (configuration not stated): the growth in assay [1] was 118%; in assay [2], 107%; in assay [3] it was 101%; in [4], 109%; in [5], 105%; in assay [6], 102%. Moreover, the growth was 95.2% in assay [7]; 102% in assay [8]; 106% in assay [9]; 105% in assay [10]; 102% in assay [11]; 110% in [12]. Further, the growth in [13] is 98.3%; in assay [14] it was 105%; in assay [15] it was 120%; in assay [16], 110%; in assay [17], 109%; in [18], -44.3% (active). Also, in [19], the growth was 76.1%.
For `CC(C)OC(=O)Nn1cnc2ccccc21`, the growth in assay [1] is 120%; in [2], 111%; in assay [3] it was 128%; in assay [4], 111%; in assay [5], 106%; in [6] it was 101%. For the same compound, the growth was 107% in assay [7]; 114% in [8]; 128% in assay [9]; 106% in assay [10]; 106% in assay [11]; 113% in [12]. For the same compound, the growth was 93.1% in assay [13]; 87.6% in assay [14]; 114% in assay [15]; 92.2% in assay [16]; 119% in [17]; 81% in assay [18]. Besides, the growth in [19] was 75.2%.
For `COc1ccc(C(O)(c2ccccc2)C(C(=O)O)c2ccccc2)cc1` (configuration not stated), the growth in assay [1] was 107%; in assay [2], 91.3%; in [3] it was 94.6%; in assay [4], 96.9%; in assay [5], 116%; in [6], 85.8%. Further, the growth was 93.6% in assay [7]; 96.7% in assay [8]; 112% in assay [9]; 104% in assay [10]; 111% in [11]; 100% in assay [12]. For the same compound, the growth in assay [13] is 81.6%; in assay [14] it was 105%; in assay [15], 106%; in assay [16], 102%; in [18], 102%; in [19], 102%.
Regarding `CCCCCCCCCC[N+](C)(C)N`, the growth is 101% in assay [1]; 85.4% in [2]; 78.9% in assay [3]; 87.2% in [4]; 91.8% in assay [5]; 62.4% in assay [6]. The growth in assay [20] was 96.7%; in assay [7], 106%; in assay [9], 110%; in [10], 105%; in [12], 103%; in assay [13], 90.3%. Further, the growth in [14] is 74.4%; in assay [15], 105%; in assay [16] it was 78.4%; in assay [17] it was 105%; in [19], 80.5%.
As for `CCOc1nc(-c2ccccc2)cc2c(O)c(C(=O)N/N=C/c3ccccc3O)[nH]c(=O)c12`, the growth in assay [1] is 94%; in [2], 110%; in assay [3], 86.3%; in [4] it was 97.2%; in [5], 101%; in assay [6], 92.8%. For the same compound, the growth was 117% in assay [7]; 101% in [8]; 67.4% in assay [9]; 61.3% in assay [10]; 97.3% in assay [11]; 115% in [12]. For the same compound, the growth was 73.5% in assay [13]; 140% in assay [14]; 107% in assay [15]; 101% in assay [16]; 102% in assay [17]; 69.4% in assay [18]. Moreover, the growth in [19] was 17.1%.
Regarding `COC(=O)C(N)CC(C)C` (configuration not stated), the growth in assay [1] is 103%; in [2], 102%; in assay [3] it was 93.9%; in [4] it was 100%; in [5], 98%; in [6] it was 97.9%. Besides, the growth in assay [20] is 103%; in assay [8], 95.8%; in assay [9] it was 108%; in assay [10], 101%; in [12] it was 17.6%; in [13], 90.5%. The growth in assay [15] is 97.4%; in [16] it was 99.7%; in assay [17], 105%; in [19] it was 91.9%.
On to `Cc1ncc(C(=O)Nc2ccc(CN3CCN(C)CC3)c(C(F)(F)F)c2)cc1C#Cc1c(N)ncc2ccc(F)cc12`, for which the growth is -93.2% (active) in assay [1]; -87.4% (active) in assay [2]; -3.33% (active) in assay [3]; -99.6% (active) in assay [4]; -88.3% (active) in assay [5]; -83.6% (active) in [6]. The growth in assay [7] was -28.7% (active); in assay [8], -74.2% (active); in assay [9], -85.8% (active); in assay [10], 0.14% (active); in assay [11], -7.75% (active); in assay [12], 19.1%. In addition, the growth is 6.12% (active) in [13]; -89.2% (active) in assay [14]; -15.8% (active) in assay [15]; 20.8% in [16]; -65.1% (active) in assay [17]; -47.6% (active) in [18]. Further, the growth in assay [19] is -57.9% (active).
With `O=C(C(=O)N1CCOCC1)c1ccc(O[C@H]2O[C@H](CO)[C@@H](O)[C@H](O)[C@@H]2O)cc1`, the growth in assay [1] was 97.4%; in [2], 93.4%; in assay [3], 100%; in assay [4], 109%; in assay [5], 104%; in assay [6], 88.8%. The growth in assay [7] is 97.1%; in [8], 102%; in assay [9] it was 117%; in assay [10], 107%; in assay [11] it was 116%; in assay [12], 101%. Besides, the growth in assay [13] was 91.5%; in assay [14], 103%; in [15], 95%; in assay [16], 100%; in assay [18], 109%; in assay [19], 103%.
Regarding `O=C(/C=C/c1ccc(Cl)cc1)c1ccc(Cl)cc1`, the growth is 94.3% in assay [1]; 70.2% in assay [2]; 99% in assay [3]; 102% in [4]; 93.8% in [5]; 96.8% in assay [6]. Besides, the growth is 97.3% in [20]; 90.4% in assay [7]; 66.5% in assay [8]; 97.2% in [10]; 76.2% in assay [13]; 78% in assay [14]. Besides, the growth in [15] was 109%; in assay [16], 75.7%; in assay [17] it was 82.8%; in assay [18] it was 66.9%; in assay [19], 81%.
